CIT2-GFP yeast: modulators of CIT2-GFP expression in yeast, primary screen, S. cerevisiae, GFP fusion, multiplex flow cytometry, MLPCN library; 320,000 tested, 0.065% active; GFP response vs DMSO, % at 10 µM; S. cerevisiae CIT2-GFP strain, 3 h; 100 means same as DMSO wells; AID 2029, 2009;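 active = GFP response relative to DMSO above a set limit, near the screen mean plus 3 SD, cut at about 150% in these data; inconclusive = Fewer than 70 cells measured for a yeast strain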;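 note: ratio of well median GFP fluorescence to mean of DMSO wells on the plate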
MEP2-GFP yeast: modulators of MEP2-GFP levels in yeast, primary screen, S. cerevisiae, multiplex flow cytometry, MLPCN library. GFP response vs DMSO, % at 10 µM. S. cerevisiae MEP2-GFP strain, 3 h; 100% = DMSO control level. 330,000 tested, 0.51% active. AID 2016, 2009;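 active = GFP response versus DMSO above a set limit, roughly screen mean plus 3 SD, cut at about 180% in these data; inconclusive = fewer than 70 cells counted for a yeast strain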;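 note: median GFP fluorescence of the barcode-gated MEP2-GFP cells per well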
RPL19A TOR yeast: RPL19A-GFP expression modulators in yeast, primary screen, cell-based, S. cerevisiae, multiplex flow cytometry, MLPCN; S. cerevisiae RPL19A-GFP strain, 3 h; stronger effect = lower value; percent response vs DMSO, % at 10 µM; 330,000 tested, 0.3% active; AID 2025, 2009;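 active = percent response vs DMSO below 50%; inconclusive = fewer than 70 events counted for the yeast strain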;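 note: median channel GFP fluorescence of the barcoded RPL19A-GFP strain; lower means less RPL19A-GFP as with rapamycin TOR inhibition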
LAP4 TOR yeast: modulators of LAP4-GFP expression in yeast, primary screen, S. cerevisiae, multiplex flow cytometry, MLPCN library; 3 h; median GFP as percent of DMSO wells; 320,000 tested, 0.34% active; GFP response vs DMSO, % at 10 µM;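 active = GFP response vs DMSO above a set limit, about the screen mean plus 3 SD, cut at about 150% in these data; inconclusive = under 70 cell events counted for the yeast strain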
AGP1 TOR yeast: modulators of AGP1-GFP expression in yeast TOR pathway, primary screen, cell-based, multiplex flow cytometry, S. cerevisiae, MLPCN library; 3 h; GFP as percent of DMSO wells; GFP response vs DMSO, % at 10 µM; 320,000 tested, 0.02% active;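 active = GFP response relative to DMSO above a set limit, near screen average plus 3 SD, cut at about 150% in these data; inconclusive = fewer than 70 cells counted for the yeast strain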;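 note: median GFP channel fluorescence of the gated AGP1 strain per well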
A number is an active result; [ ] = dose if it differs, or a comment. Shown are actives, neighbours in structure and some others; about 0.93% of the full set was active somewhere.

How did COc1ccc(-n2nc3c(c2NC(=O)C2CCCC2)CS(=O)(=O)C3)cc1 do in these assays?
CIT2-GFP yeast: inactive; MEP2-GFP yeast: inactive; RPL19A TOR yeast: inactive; LAP4 TOR yeast: inactive; AGP1 TOR yeast: inactive

How did CC(C)(C)c1ccc(S(=O)(=O)NCc2ccc(C(=O)NCC3CCCO3)cc2)cc1 (stereo unspecified) do in these assays?
MEP2-GFP yeast: inactive; RPL19A TOR yeast: inactive; LAP4 TOR yeast: inactive; AGP1 TOR yeast: inactive

How did Cc1nc2ccccc2n2c(O)c(CC(=O)O)cc12 do in these assays?
CIT2-GFP yeast: inactive; MEP2-GFP yeast: 196.4; RPL19A TOR yeast: inactive; LAP4 TOR yeast: inactive; AGP1 TOR yeast: inactive

How did COc1ccc(OC)c(C2=Nn3c(nnc3-c3ccncc3)SC2)c1 do in these assays?
CIT2-GFP yeast: inconclusive; MEP2-GFP yeast: 265[may fluoresce violet]; RPL19A TOR yeast: 43[may fluoresce violet]; LAP4 TOR yeast: inactive; AGP1 TOR yeast: inconclusive

Results for CC1CC(C)CN(S(=O)(=O)CC23CCC(CC2=O)C3(C)C)C1 (stereo unspecified) ?
CIT2-GFP yeast: inactive; MEP2-GFP yeast: inactive; RPL19A TOR yeast: inactive; LAP4 TOR yeast: inactive; AGP1 TOR yeast: inactive

How did COc1cc2cc(C(N)=O)c(N)nc2cc1OC do in these assays?
CIT2-GFP yeast: inconclusive; MEP2-GFP yeast: 215.6[may fluoresce violet]; RPL19A TOR yeast: 44.0[may fluoresce violet]; LAP4 TOR yeast: inactive; AGP1 TOR yeast: inconclusive

What do the screens show for `C/C(CC(=O)Nc1ccccn1)=N\NC(=O)C(=O)Nc1ccccc1C`?
CIT2-GFP yeast: inconclusive; MEP2-GFP yeast: 249[may fluoresce violet]; RPL19A TOR yeast: inactive; LAP4 TOR yeast: inactive; AGP1 TOR yeast: inconclusive

What do the screens show for `Cc1cc(O)c(C(C)C)cc1NS(=O)(=O)c1ccccc1`?
CIT2-GFP yeast: inconclusive; MEP2-GFP yeast: 182.3[may fluoresce violet]; RPL19A TOR yeast: 45.9[may fluoresce violet]; LAP4 TOR yeast: inactive; AGP1 TOR yeast: inactive

Results for COc1ccc(C2C3=C(CC(C)(C)CC3=O)Nc3c2c(=O)[nH]c(=O)n3Cc2ccccc2)cc1 (stereo unspecified) ?
CIT2-GFP yeast: inactive; MEP2-GFP yeast: inactive; RPL19A TOR yeast: inactive; LAP4 TOR yeast: inactive; AGP1 TOR yeast: inactive

Results for COc1ccccc1C(=O)N/N=C(\C)CC(=O)Nc1ccccn1 ?
CIT2-GFP yeast: inconclusive; MEP2-GFP yeast: 342[may fluoresce violet]; RPL19A TOR yeast: inactive; LAP4 TOR yeast: inactive; AGP1 TOR yeast: inconclusive

How did Cc1nc2ncnn2c(C)c1CCC(=O)NCCCN1CCN(c2cccc(Cl)c2)CC1 do in these assays?
CIT2-GFP yeast: inconclusive; MEP2-GFP yeast: 179.8[may fluoresce violet]; RPL19A TOR yeast: 24.0[may fluoresce violet]; LAP4 TOR yeast: inactive; AGP1 TOR yeast: inconclusive

What do the screens show for `O/N=C/c1ccc(-c2ccccc2OC(F)(F)F)o1`?
CIT2-GFP yeast: inconclusive; MEP2-GFP yeast: 457[may fluoresce violet]; RPL19A TOR yeast: 31[may fluoresce violet]; LAP4 TOR yeast: inactive; AGP1 TOR yeast: inconclusive

Results for COc1cc2c(cc1OC)C(C(=O)Nc1ccccn1)C(c1cccnc1)N(C)C2=O (stereo unspecified) ?
CIT2-GFP yeast: inactive; MEP2-GFP yeast: inactive; RPL19A TOR yeast: inactive; LAP4 TOR yeast: inactive; AGP1 TOR yeast: inactive

Results for CCOC(=O)c1c(CN2CCOCC2)oc2ccc(OC(C)=O)cc12 ?
CIT2-GFP yeast: inactive; MEP2-GFP yeast: inactive; RPL19A TOR yeast: inactive; LAP4 TOR yeast: inactive; AGP1 TOR yeast: inactive

What do the screens show for `COc1ccc(N(C(=O)c2snc(C(N)=O)c2N)C(C(=O)NC2CCCC2)c2cc(OC)ccc2OC)cc1` (stereo unspecified)?
CIT2-GFP yeast: inconclusive; MEP2-GFP yeast: 235.8[may fluoresce violet]; RPL19A TOR yeast: inactive; LAP4 TOR yeast: inactive; AGP1 TOR yeast: inactive

How did CN(CCCNC(=O)c1cc2c(=O)[nH]c3ccccc3c2n1C)Cc1ccccc1 do in these assays?
CIT2-GFP yeast: inconclusive; MEP2-GFP yeast: inactive; RPL19A TOR yeast: 31.0[may fluoresce violet]; LAP4 TOR yeast: inactive; AGP1 TOR yeast: inconclusive

What do the screens show for `COC(=O)C1=C(C)NC(C)=C(C(=O)OC)C1c1ccc(-c2cccc(Cl)c2Cl)o1`?
CIT2-GFP yeast: inactive; MEP2-GFP yeast: inactive; RPL19A TOR yeast: inactive; LAP4 TOR yeast: inactive; AGP1 TOR yeast: inactive

Results for CNc1sc(C(=O)c2ccc(F)cc2)c(N)c1-c1nc2ccccc2s1 ?
CIT2-GFP yeast: inconclusive; MEP2-GFP yeast: inactive; RPL19A TOR yeast: inactive; LAP4 TOR yeast: 153[may fluoresce violet]; AGP1 TOR yeast: inactive

What do the screens show for `CC1=CN2C(=N)/C(=C/c3ccco3)C(=O)N=C2S1`?
CIT2-GFP yeast: inactive; MEP2-GFP yeast: inactive; RPL19A TOR yeast: inactive; LAP4 TOR yeast: inactive; AGP1 TOR yeast: inactive

Results for CCn1c(SCC(=O)Nc2nnc(C)s2)nnc1C(C)NC(=O)c1ccccc1 (stereo unspecified) ?
CIT2-GFP yeast: inactive; MEP2-GFP yeast: inactive; RPL19A TOR yeast: inactive; LAP4 TOR yeast: inactive; AGP1 TOR yeast: inactive

Results for C=CCN1C(=O)c2ccccc2NC1c1cc(Br)cs1 (stereo unspecified) ?
CIT2-GFP yeast: inconclusive; MEP2-GFP yeast: 279[may fluoresce violet]; RPL19A TOR yeast: inactive; LAP4 TOR yeast: inactive; AGP1 TOR yeast: inactive

What do the screens show for `Cc1cccc(NC(=O)c2cc3c(s2)-c2c(C)cccc2OC3)n1`?
CIT2-GFP yeast: inconclusive; MEP2-GFP yeast: 221.9[may fluoresce violet]; RPL19A TOR yeast: inactive; LAP4 TOR yeast: inactive; AGP1 TOR yeast: inactive

Results for Cc1ccc(Cl)cc1NC(=O)C1CCCCC1C(=O)O (stereo unspecified) ?
CIT2-GFP yeast: inactive; MEP2-GFP yeast: inactive; RPL19A TOR yeast: inactive; LAP4 TOR yeast: inactive; AGP1 TOR yeast: inactive

Results for COc1cc(C(=O)OCC(=O)N2CCCC2)cc(OC)c1OC ?
CIT2-GFP yeast: inconclusive; MEP2-GFP yeast: 323.8[may fluoresce violet]; RPL19A TOR yeast: 46.9[may fluoresce violet]; LAP4 TOR yeast: inactive

How did CCOc1ccccc1N1CN(C2CCCCC2)CNC1=S do in these assays?
CIT2-GFP yeast: inactive; MEP2-GFP yeast: inactive; RPL19A TOR yeast: inactive; LAP4 TOR yeast: inactive; AGP1 TOR yeast: inactive

Results for CCOC(=O)C(=O)Cc1nc2ccccc2s1 ?
CIT2-GFP yeast: inactive; MEP2-GFP yeast: inactive; RPL19A TOR yeast: inactive; LAP4 TOR yeast: inactive; AGP1 TOR yeast: inactive

How did Cc1ccc(-c2csc3ncn(Cc4ccc(C(=O)O)cc4)c(=O)c23)cc1C do in these assays?
CIT2-GFP yeast: inactive; MEP2-GFP yeast: 229.8; RPL19A TOR yeast: inactive; LAP4 TOR yeast: inactive; AGP1 TOR yeast: inactive

How did COc1cc(C(=O)N/N=C/c2cccc(Oc3ccccc3)c2)ccc1O do in these assays?
CIT2-GFP yeast: inactive; MEP2-GFP yeast: inactive; RPL19A TOR yeast: inconclusive; LAP4 TOR yeast: inactive; AGP1 TOR yeast: inconclusive

What do the screens show for `CCOc1ccc2nc(N/C(N)=N/C(=S)Nc3ccc(C)c(C)c3)nc(C)c2c1`?
CIT2-GFP yeast: inactive; MEP2-GFP yeast: inactive; RPL19A TOR yeast: inactive; LAP4 TOR yeast: inactive; AGP1 TOR yeast: inactive

What do the screens show for `CCNC(=O)NC(=O)CSc1nc2ccccc2n1CC(C)C`?
CIT2-GFP yeast: inconclusive; MEP2-GFP yeast: 388.2[may fluoresce violet]; RPL19A TOR yeast: 41.9[may fluoresce violet]; LAP4 TOR yeast: inactive; AGP1 TOR yeast: inactive

How did CCOC(=O)c1sc(=NC(=O)C2CC2)n(C)c1C do in these assays?
CIT2-GFP yeast: inactive; MEP2-GFP yeast: inactive; RPL19A TOR yeast: inactive; LAP4 TOR yeast: inactive; AGP1 TOR yeast: inactive
